Source: PubChem (University of Kansas High Throughput Screening Laboratory)
A selection: hits, their analogues and other compounds. The true share with any hit is near 3.5%.
Pf apPOL inh: Pf-apPOL DNA polymerase inhibition; Recombinant Pf-apPOL, molecular beacon fluorescence, 1.5 h; inhibition, % at 10 µM; 210,000 tested, 0.25% active; AID 1794808
mHTT-CaM PPI inh: mHTT-calmodulin interaction abrogation; P42858; AlphaScreen His-mHTT/GST-CaM binding, luminescence; inhibition, % at 15 µM; 190,000 tested, 3.6% active;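 also: 0% = both proteins with DMSO and 100% = one protein alone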
Starred values were filed as active, the others as inactive; / = not tested or not shown; ! = repeats disagree. Rule as the data show it: active = inhibition above about 50%; inactive = the rest.

SMILES	Pf apPOL inh	mHTT-CaM PPI inh
CC(=O)N(C)Cc1nn(-c2ccccc2)c2c1CN(Cc1ccccc1F)CC2	-10	68*
CC(=O)N(C)c1ccc(NC(=O)c2ccc(Cn3cc(Br)cn3)cc2)cc1	-1	8
CCC1(CC)OC(c2ccc3c(c2)OCO3)Nc2ccccc21 (centres undefined)	-2	-7
O=C(CCCOc1ccccc1)N1CCN(Cc2ccccc2)CC1	-1	8
COc1ccccc1NC(=O)N1CCCC(C)(C(=O)NCc2ccc(C)cc2)C1 (centres undefined)	1	-9
COc1ccccc1CNC(=O)C1c2ccccc2CC(=O)N1Cc1ccccc1 (centres undefined)	1	100*
O=[N+]([O-])c1c(Cl)cc(O)c2c1C1C=CCC1C(c1ccc(Cl)cc1)N2 (centres undefined)	0	88*
COc1ccccc1-n1cnc2cc(NCc3ccc(Cl)cc3)ccc21	0	80*
CCc1cc2c(=O)c(-c3nc4ccccc4n3C)c(C(C)(C)C)oc2cc1O	3	-6
CC(Oc1cc2oc(=O)cc(-c3ccccc3)c2cc1Cl)C(=O)O (centres undefined)	-1	100*
CCCCCCCCCn1cc[n+](CCCCCCCCC)c1C	/	100*
O=C(Nc1nnc(C2CC(=O)N(c3ccc(F)cc3)C2)o1)c1ccc(F)cc1 (centres undefined)	0	16
CCN(CCCNC(=O)C1CCCN(S(=O)(=O)N2CCCC2)C1)c1cccc(C)c1 (centres undefined)	-27	36
O=C(Nc1cccc(F)c1)N1CC2CCCN2c2ccccc21 (centres undefined)	-3	46
O=C(c1ccc(C(F)(F)F)s1)N1CCc2c(nc(-c3ccc(F)cc3)[nH]c2=O)C1	-1	-1
COc1ccccc1N1CCN(C(=O)c2cccc([N+](=O)[O-])c2)CC1	-1	-3
O=C(CSc1nnc(-c2ccco2)c(-c2ccco2)n1)Nc1ccc(C(=O)O)cc1	4	29
COc1ccc(C=C2Oc3c(ccc4c3CN(Cc3cccnc3)CO4)C2=O)c(OC)c1	-5	18
CC1CCCCC1NS(=O)(=O)c1ccc(F)c(C(=O)Nc2ccccc2Br)c1 (centres undefined)	-4	-8
COc1cc(C=O)ccc1OCCCOc1ccc(Br)cc1	0	-51
CCOc1ccccc1CN1CCC(C(=O)N2CCN(c3ccccc3OCC)CC2)CC1	-8	8
Cc1[nH]c(-c2ccc(Cl)cc2)cc1C(=O)NC1CCCC1	-14	-2
CN(C1CCCCC1)S(=O)(=O)c1cc(C(=O)Nc2cccc(Cl)c2)ccc1F	-5	-5
O=C(c1cccs1)N1CCN(c2cc(N3CCCC3)c(F)cc2[N+](=O)[O-])CC1	-2	-2
COc1ccc2cc(-c3ccc(OC)c(OC)c3)c(=O)oc2c1	-15	-10
SMILES	Pf apPOL inh	mHTT-CaM PPI inh
OC(CN1CCN(c2ccccn2)CC1)c1ccc2c(c1)OCO2 (centres undefined)	-1	3
O=C(c1ccc([N+](=O)[O-])cc1)c1nc2c(n1O)CCCCC2	-8	7
O=C(c1ccccc1)N1CCN(C(C(=O)N2CCOCC2)C2CCCC2)CC1 (centres undefined)	4	10
CCN(C)c1ccc(/C=C2/C(=O)N(c3cccc(Cl)c3)N=C2C)cc1	-11	68*
Cc1cccc(NC(=O)Cc2nc(-c3ccccc3)n[nH]2)c1	-3	6
c1ccc(CN2CCCC(c3nc(-c4cccnc4)n[nH]3)C2)nc1 (centres undefined)	-23	99*
CNc1ccc(C(=O)Nc2nc(C(C)(C)C)cs2)cc1[N+](=O)[O-]	-11	7
CC(C)N1Cc2cc(C(=O)NCc3cccs3)sc2C1	2	-3
COc1cccc(C2CC(c3cc(C)ccc3C)=NN2C(=O)CN2CCOCC2)c1 (centres undefined)	-8	47
O=C(NCc1ccc(N2CCCCC2)nc1)c1ccc(F)cc1F	-4	19
CC(=NNC(N)=S)c1cccnc1	-1	/
CCN(C(=O)c1ccccc1[N+](=O)[O-])c1ccccc1C	-4	0
N#C/C(=C\c1ccc(-c2ccccc2F)o1)c1nn(CCO)c(N)c1C#N	-1	12
C=CCn1c(C(=O)NCc2ccncc2)cc2sc(Br)cc21	-8	51*
COc1ccc(C2C(C#N)=C(N)Oc3n[nH]c(-c4cccs4)c32)c(OC)c1OC (centres undefined)	2	15
COc1cccc(CNC(=O)c2cc3c(n2C)CCN(Cc2ccc(F)cc2)C3)c1OC	-8	25
c1csc(C2=NN3C(C2)c2ccccc2OC3c2ccsc2)c1 (centres undefined)	-26	27
Cc1cc(F)ccc1S(=O)(=O)NC1=NCCC1	-2	17
O=[N+]([O-])c1cccc2c1NC(c1cccc(Cl)c1Cl)C1CC=CC21 (centres undefined)	-3	73*
C(=Nc1c(-c2ccccc2)nc2n1CCS2)c1ccccc1	-21	59*
COc1cc(/C=C2/C(=O)N(c3cccc(Cl)c3)N=C2C)c([N+](=O)[O-])cc1OC	1	62*
Cc1ccccc1NC(=O)Cc1nc(-c2ccccn2)n[nH]1	-10	100*
COc1ccc(C2CC3(O)CC(C#N)(C(=O)N3)C2(C#N)C#N)cc1 (centres undefined)	-2	2
COc1cc2c(cc1OC)C(C)N(C(=O)c1ccc(Br)cc1)CC2 (centres undefined)	12	7
O=S(=O)(Nc1ccccn1)c1ccc(Cl)cc1	0	-2
SMILES	Pf apPOL inh	mHTT-CaM PPI inh
COc1ccc(-c2c3c(=O)n(C)c(=O)n(C)c3cn2-c2ccccc2C)cc1	54*	8
Cn1c(=O)c2c(-c3ccccc3)n(-c3ccc(F)cc3)cc2n(C)c1=O	75*	41
CCN1CCC2(CC1)N=C(c1ccc(C)cc1C)CC(c1cc(Cl)ccc1O)N2 (centres undefined)	1	90*
Cc1cc(C2CCCN2C(=O)c2cc(-c3ccc(Br)cc3)on2)no1 (centres undefined)	4	-1
O=C(O)c1ccc(NCc2ccc3c(c2)OCO3)cc1	5	-3
CC1=Nc2ccccc2C1=Cc1sc(=O)n(-c2ccccc2)c1O	4	26
CC1Cc2ccccc2N1C(=O)c1ccc(Cl)cc1 (centres undefined)	2	-39
CC(=O)Nc1cccc(NC(=O)c2cc(-c3ccccc3)nc3ccccc23)c1	-5	34
N#CC1=C(N)Oc2n[nH]c(-c3ccccc3)c2C12C(=O)Nc1ccccc12 (centres undefined)	-2	3
CC(C)CN1CCC(=O)N([C@H](COc2ccccc2)Cc2ccccc2)CC1	-6	19
O=[N+]([O-])c1ccc(SCc2ccco2)c2cccnc12	-6	100*
COc1ccc(/C=C2\Sc3ccccc3C2=O)cc1Br	-7	13
CCCc1cc(=O)n(CC(=O)N2CCN(c3ccc(F)cc3)CC2)cn1	-10	-11
CCC(=O)NCCc1csc(C2CCN(C(=O)c3ccc(C)cc3)CC2)n1	-1	-3
CCN(C)c1nc(-c2cccc(F)c2)c2c(N)n(-c3cccc(F)c3)nc2n1	2	57*
Cc1ccc(CC(=O)N2CCc3c(c(C(=O)NCc4ccc(F)cc4)nn3C)C2)cc1	-9	69*
CCC(Sc1nnnn1-c1ccccc1)C(=O)Nc1nc2ccccc2s1 (centres undefined)	-6	52*
CCNc1nc(NC(C)C)nc(N2CCCC2)n1	-10	-3
